PubChem BioAssay
Calls of active or inactive are those of the source. Unless noted, no rule for the calls is given here.

Columns and labels:
[1] = compounds binding Alexa647 anti-His antibody – biochemical, small-molecule microarray, 635 nm fluorescence, artefact control for SMM control protein annotation, primary screen (AID 1128); details: higher = more signal;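 also: score merges feature fluorescence with signal-to-noise for each printed compound spot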
[2] = system: Human papillomavirus type 1a E7 protein (residues 1-88); experiment: HPV1a E7 small-molecule binders, primary screen, biochemical, small-molecule microarray, residues 1-88, 635 nm (AID 1129); details: small-molecule microarray binding, fluorescence 635 nm; higher = more signal
[3] = target: Focal adhesion kinase 1 (Homo sapiens) (UniProt Q05397); experiment: PTK2 protein binding on printed compound slides – biochemical, small-molecule microarray, 635/667 nm fluorescence, BSA, DTT, primary screen (AID 1130); details: 635 nm fluorescence, higher = more signal;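 also: composite of spot emission at 667 nm and signal to noise over triplicate slides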
[4] = system: Fibrinogen (Alexa647-labelled); experiment: Alexa647-fibrinogen binding to printed small molecules – biochemical, small-molecule microarray, 635/667 nm fluorescence, artefact control for SMM control-protein annotation, profiling panel (AID 1131); details: fibrinogen-A647 binding fluorescence, higher = more signal;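 also: z-score merges 667 nm fluorescence with per-spot signal-to-noise over triplicate slides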
[5] = target: Follistatin (Homo sapiens) (UniProt P19883); experiment: FST protein binding to printed compounds – biochemical, small-molecule microarray, 635/667 nm fluorescence, primary screen (AID 1132); details: 635 nm fluorescence, higher = more signal
[6] = target: Fibroblast growth factor 2 (Homo sapiens) (UniProt P09038); experiment: basic fibroblast growth factor binding to printed compounds – biochemical, small-molecule microarray, 635/667 nm fluorescence, primary screen (AID 1133); details: FGF2, fluorescence 635/667, higher = more signal
[7] = JC-1 mitochondrial potential readout, lung cancer cells – cell-based, A549, JC-1 fluorescence, basal, 24 h, 100 nL, profiling panel (AID 1138); details: higher = more signal;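 also: A549 lung adenocarcinoma cells under basal conditions with no added stimulus; test concentration not given here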
Lefty1 = Lefty1 protein binding to printed compounds – biochemical, small-molecule microarray, 635/667 nm fluorescence, primary screen (AID 1139); details: fluorescence 635/667, higher = more signal
[8] = system: wheat germ agglutinin (Triticum aestivum), Alexa647-labelled; experiment: Alexa647-WGA lectin binding to printed small molecules – biochemical, small-molecule microarray, 635/667 nm fluorescence, artefact control for SMM control-protein annotation, profiling panel (AID 1140); details: WGA-A647 binding, 635 nm fluorescence, higher = more signal;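 also: score merges 667 nm feature emission with signal to noise over triplicate slides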
[9] = target: Luciferin 4-monooxygenase (Photinus pyralis) (UniProt P08659); experiment: inhibition of purified Photinus pyralis luciferase – biochemical, luminescence, purified enzyme, 2006 set, primary screen (AID 1141); details: purified firefly luciferase, SteadyGlo luminescence, 30 min; higher = more signal, called active from +8 up or from −8 down;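 also: cell-free assay with purified firefly luciferase at 100 ng per well in PBS; test concentration not given here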
[10] = system: Wnt5a (protein binding on small-molecule microarray); experiment: small molecules binding Wnt5a protein – biophysical, small-molecule microarray, 635/667 nm fluorescence, primary screen (AID 1142); details: 635 nm fluorescence, higher = more signal;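 also: fluorescence read at 667 nm with signal to noise per printed feature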
[11] = ATP-based viability of Huh7 replicon cells – cell-based, CellTiter-Glo luminescence, basal, 48 h, cytotoxicity control for HCV replication inhibitor project, primary screen (AID 1143); details: higher = more signal, called active from +8 up or from −8 down;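 also: Huh7 hepatoma cells carrying a hepatitis C replication reporter with no stimulus; test concentration not given here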
[12] = Pseudomonas biofilm growth suppression – PAO1 strain, BacTiter-Glo luminescence, LB-PBS, primary screen (AID 1144); details: P. aeruginosa PAO1 biofilm, 12 h, higher = more signal
[13] = basal CRE-LacZ reporter activity in PC12 – cell-based, unstimulated, primary screen (AID 1145); details: no forskolin, luminescence, 4.5 h, higher = more signal, called active from +8 up or from −8 down
[14] = forskolin-driven CRE-LacZ activity in PC12 – cell-based, CRE-LacZ reporter, forskolin-stimulated, primary screen (AID 1146); details: luminescence, 4.5 h, higher = more signal, called active from +8 up or from −8 down;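 also: PC12 cells with 6xCRE LacZ reporter stimulated by forskolin 10 µM; beta-galactosidase reporter signal reflecting CREB driven transcription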
[15] = target: Streptavidin (Streptomyces avidinii) (UniProt P22629); experiment: compounds binding control protein streptavidin – biophysical, small-molecule microarray, 635/667 nm fluorescence, artefact control for SMM compound annotation, primary screen (AID 1147); details: higher = more signal;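 also: signal reflects streptavidin binding to arrayed compounds as a control protein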
[16] = probe aInhba binding on compound microarray – biochemical, small-molecule microarray, 635/667 nm fluorescence, primary screen (AID 1148); details: higher = more signal;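 also: score merges 667nm spot fluorescence with signal-to-noise for antibody binding to printed compounds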
Torsin-1A (Homo sapiens) [17] = target: Torsin-1A (Homo sapiens) (UniProt O14656); experiment: TOR1A wild-type binding on microarray – cell lysate, small-molecule microarray, lysate, 635/667 nm, primary screen (AID 1149); details: COS7 hTOR1A-WT lysate, 635 nm fluorescence, higher = more signal
Torsin-1A (Homo sapiens) [18] = target: Torsin-1A (Homo sapiens) (UniProt O14656); experiment: torsin A mutant lysate binding on microarrays – cell lysate, small-molecule microarray, COS7 lysate, 635/667 nm fluorescence, primary screen (AID 1150); details: COS7 hTOR1A mutant lysate, 635 nm fluorescence, higher = more signal;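 also: score pools 667 nm emission and signal to noise measuring lysate protein binding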
[19] = system: Sonic hedgehog protein (Shh); experiment: Sonic hedgehog microarray binding compounds – biochemical, small-molecule microarray, 635/667 nm fluorescence, primary screen (AID 1151); details: 635 nm fluorescence, higher = more signal;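 also: Shh protein binding to compounds spotted on small-molecule microarray slides; score combines spot fluorescence intensity with signal-to-noise across triplicate slides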

Sequence of Torsin-1A (Homo sapiens) (O14656 whole entry, looked up): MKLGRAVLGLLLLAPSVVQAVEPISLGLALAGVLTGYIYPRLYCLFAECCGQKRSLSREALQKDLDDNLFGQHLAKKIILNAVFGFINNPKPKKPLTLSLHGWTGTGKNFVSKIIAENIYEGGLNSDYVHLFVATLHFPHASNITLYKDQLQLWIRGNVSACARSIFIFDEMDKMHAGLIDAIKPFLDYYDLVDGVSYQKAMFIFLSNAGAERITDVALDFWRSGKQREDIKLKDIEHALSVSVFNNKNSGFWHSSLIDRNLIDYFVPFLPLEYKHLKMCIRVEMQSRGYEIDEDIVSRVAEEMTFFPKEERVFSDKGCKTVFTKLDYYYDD
Sequence of Focal adhesion kinase 1 (Homo sapiens) (Q05397 whole entry, looked up): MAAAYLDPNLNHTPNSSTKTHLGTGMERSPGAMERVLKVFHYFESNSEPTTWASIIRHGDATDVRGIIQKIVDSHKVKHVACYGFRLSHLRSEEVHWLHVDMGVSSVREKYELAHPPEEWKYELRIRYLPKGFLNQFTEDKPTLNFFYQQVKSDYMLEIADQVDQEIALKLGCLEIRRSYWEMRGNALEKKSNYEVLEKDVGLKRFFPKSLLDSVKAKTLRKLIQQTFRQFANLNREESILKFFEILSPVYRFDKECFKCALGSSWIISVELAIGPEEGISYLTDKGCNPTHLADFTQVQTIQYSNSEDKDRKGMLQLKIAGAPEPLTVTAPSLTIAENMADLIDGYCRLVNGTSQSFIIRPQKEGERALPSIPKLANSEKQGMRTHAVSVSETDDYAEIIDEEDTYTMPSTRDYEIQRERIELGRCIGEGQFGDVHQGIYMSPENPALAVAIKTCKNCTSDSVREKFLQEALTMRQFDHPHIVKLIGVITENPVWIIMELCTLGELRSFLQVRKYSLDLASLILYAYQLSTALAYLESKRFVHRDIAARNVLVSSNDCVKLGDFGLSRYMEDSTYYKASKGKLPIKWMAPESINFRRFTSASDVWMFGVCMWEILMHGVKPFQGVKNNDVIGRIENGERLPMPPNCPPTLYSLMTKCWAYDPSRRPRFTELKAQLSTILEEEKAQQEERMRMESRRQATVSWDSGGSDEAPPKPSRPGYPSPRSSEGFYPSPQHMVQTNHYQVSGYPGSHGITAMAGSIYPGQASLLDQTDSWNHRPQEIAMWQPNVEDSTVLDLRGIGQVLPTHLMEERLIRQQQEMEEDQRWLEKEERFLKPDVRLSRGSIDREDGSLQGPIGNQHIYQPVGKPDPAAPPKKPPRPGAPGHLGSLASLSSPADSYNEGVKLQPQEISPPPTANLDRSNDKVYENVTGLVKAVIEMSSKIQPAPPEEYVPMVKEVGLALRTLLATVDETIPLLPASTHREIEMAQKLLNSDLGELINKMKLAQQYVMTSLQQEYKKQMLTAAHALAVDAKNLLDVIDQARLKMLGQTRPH
Sequence of Fibroblast growth factor 2 (Homo sapiens) (P09038 whole entry, looked up): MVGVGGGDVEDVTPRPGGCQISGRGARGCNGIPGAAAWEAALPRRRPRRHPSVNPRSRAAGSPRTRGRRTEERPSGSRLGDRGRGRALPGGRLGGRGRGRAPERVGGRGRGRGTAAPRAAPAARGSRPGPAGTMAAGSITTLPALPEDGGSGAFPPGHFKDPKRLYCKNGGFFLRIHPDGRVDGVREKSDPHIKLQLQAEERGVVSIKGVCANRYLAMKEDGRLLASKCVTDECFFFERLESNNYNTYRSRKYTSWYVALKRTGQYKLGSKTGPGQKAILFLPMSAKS
Sequence of Streptavidin (Streptomyces avidinii) (P22629 whole entry, looked up): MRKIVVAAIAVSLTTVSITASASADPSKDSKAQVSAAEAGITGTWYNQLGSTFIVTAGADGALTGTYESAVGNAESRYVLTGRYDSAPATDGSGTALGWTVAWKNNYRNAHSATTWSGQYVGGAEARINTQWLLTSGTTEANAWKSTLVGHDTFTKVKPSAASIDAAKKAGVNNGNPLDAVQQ
Sequence of Luciferin 4-monooxygenase (Photinus pyralis) (P08659 whole entry, looked up): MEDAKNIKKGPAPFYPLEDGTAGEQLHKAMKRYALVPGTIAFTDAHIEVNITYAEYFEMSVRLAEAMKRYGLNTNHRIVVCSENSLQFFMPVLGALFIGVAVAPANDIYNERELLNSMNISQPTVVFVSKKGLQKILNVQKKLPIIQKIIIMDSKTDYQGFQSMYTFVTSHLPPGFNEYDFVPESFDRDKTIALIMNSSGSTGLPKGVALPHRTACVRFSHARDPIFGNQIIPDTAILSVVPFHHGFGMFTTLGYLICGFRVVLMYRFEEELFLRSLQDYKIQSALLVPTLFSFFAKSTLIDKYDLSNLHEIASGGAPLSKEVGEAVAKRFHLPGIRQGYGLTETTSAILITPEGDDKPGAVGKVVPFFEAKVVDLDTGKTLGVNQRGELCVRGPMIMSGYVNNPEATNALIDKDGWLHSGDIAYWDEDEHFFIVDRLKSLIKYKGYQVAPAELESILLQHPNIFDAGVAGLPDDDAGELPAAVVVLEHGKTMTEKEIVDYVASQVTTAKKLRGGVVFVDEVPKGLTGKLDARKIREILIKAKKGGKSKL
Sequence of Follistatin (Homo sapiens) (P19883 whole entry, looked up): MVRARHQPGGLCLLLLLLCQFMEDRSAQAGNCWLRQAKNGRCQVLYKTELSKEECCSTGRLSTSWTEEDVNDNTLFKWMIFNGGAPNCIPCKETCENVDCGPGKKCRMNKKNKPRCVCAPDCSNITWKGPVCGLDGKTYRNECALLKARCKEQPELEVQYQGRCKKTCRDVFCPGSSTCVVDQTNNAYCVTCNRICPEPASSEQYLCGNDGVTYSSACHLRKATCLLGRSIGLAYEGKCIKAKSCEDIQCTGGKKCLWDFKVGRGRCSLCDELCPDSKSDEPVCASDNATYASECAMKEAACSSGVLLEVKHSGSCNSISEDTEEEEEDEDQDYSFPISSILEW

| SMILES | composite z-score [1] | composite z-score [2] | composite z-score [3] | composite z-score [4] | composite z-score [5] | composite z-score [6] | z-score [7] | composite z-score (Lefty1) | composite z-score [8] | z-score [9] | composite z-score [10] | z-score [11] | z-score [12] | z-score [13] | z-score [14] | composite z-score [15] | composite z-score [16] | composite z-score (Torsin-1A (Homo sapiens) [17]) | composite z-score (Torsin-1A (Homo sapiens) [18]) | composite z-score [19] |
| --- | --- | --- | --- | --- | --- | --- | --- | --- | --- | --- | --- | --- | --- | --- | --- | --- | --- | --- | --- | --- |
| CC(CCN1CCCCc2nc(C)c(C)cc21)=NOC[C@@H](C)[C@H](OCc1ccccc1)C(C)C | 1.59 | -0.824 | -0.0923 | -2.81 | -2.3 | -0.84 | 0.37 | -0.795 | -0.614 | -0.486 (inactive) | -0.876 | -1.07 (inactive) | -0.4 (inactive) | 0.262 (inactive) | 0.264 (inactive) | -2.45 | -0.37 | -1.62 | -1.49 | -0.689 |
| CCOC(=O)[C@H](CC(C)C)NC(=O)CCC1CC(OC(=O)NCc2cccc3ccccc23)CC2(CCCC(COC(=O)NCc3cccc(C(F)(F)F)c3)O2)O1 (stereo not given in full) | -0.206 | 0.492 | -0.0868 | 0.52 | 0.312 | 0.231 | 0.841 | 0.42 | 0.0501 | 0.421 (inactive) | -0.0645 | -0.0149 (inactive) | -0.658 (inactive) | 0.288 (inactive) | -0.274 (inactive) | 0.626 | -0.0872 | 0.27 | 0.261 | 0.258 |
| CCOC(=O)[C@H](CC(C)C)NC(=O)CCC1CC(OC(=O)NCc2cccc3ccccc23)CC2(CCCC(COC(=O)NCC3CCCCC3)O2)O1 (stereo not given in full) | 0.685 | 1.13 | -0.368 | 0.297 | 0.62 | 0.594 | -1.07 | 0.733 | 0.0121 | 1 (inactive) | -0.0639 | -4.12 (inactive) | -0.306 (inactive) | 0.0178 (inactive) | 1.6 (inactive) | 0.405 | -0.0962 | -0.192 | 0.528 | 1.06 |
| CCOC(=O)[C@H](CC(C)C)NC(=O)CCC1CC(OC(=O)NCc2cccc3ccccc23)CC2(CCCC(COC(=O)NCCc3ccc(Cl)cc3)O2)O1 (stereo not given in full) | 0.372 | 0.484 | 0.218 | 0.635 | 0.547 | 0.352 | 0.31 | 0.863 | 0.844 | 0.226 (inactive) | 0.0502 | -0.933 (inactive) | -1.39 (inactive) | -0.707 (inactive) | -1.17 (inactive) | 0.614 | -0.0987 | 0.549 | 0.372 | 0.728 |
| CCOC(=O)C1=NO[C@@]2(C=C(Br)C3(OCCCO3)[C@H]3O[C@H]32)C1 | 0.968 | 0.228 | 0.0306 | 0.982 | 1.43 | 1.14 | -0.0326 | 1.04 | 0.818 | -0.279 (inactive) | 0.4 | 0.164 (inactive) | 0.208 (inactive) | -0.258 (inactive) | 0.572 (inactive) | 1.45 | -0.0313 | 0.712 | 0.332 | 0.959 |
| COC(=O)C=CCCc1coc(C=CCNC(=O)OC)n1 | 0.803 | -0.259 | 0.256 | 0.247 | 1.15 | 1.04 | -1.15 | 1.37 | 0.0559 | 0.122 (inactive) | 0.4 | -0.0328 (inactive) | -0.0662 (inactive) | 0.38 (inactive) | 0.702 (inactive) | 0.0242 | 0.432 | 0.583 | 0.205 | 1.15 |
